# Experimental data: PMC7862700, “An all-to-all approach to the identification of sequence-specific readers for epigenetic DNA modifications on cytosine”
# How the values were obtained:
# Test in all cases: DAPPL (digital affinity profiling via proximity ligation, sequencing); 10 mM Tris-HCl pH 7.5, 50 mM NaCl, 1 mM DTT, 4% glycerol, room temperature, 30 min; GST-TFs on glutathione beads, 16-mer random dsDNA library, 0.1% formaldehyde crosslink after washing; high values mean tight binding
# Conditions in all cases: protein: recombinant; tags: N-terminal GST; dsDNA, one strand shown
# [1] = molecular target: T1, ELK4 (Homo sapiens, UniProt P28324-2 1-405)
# T1 sequence: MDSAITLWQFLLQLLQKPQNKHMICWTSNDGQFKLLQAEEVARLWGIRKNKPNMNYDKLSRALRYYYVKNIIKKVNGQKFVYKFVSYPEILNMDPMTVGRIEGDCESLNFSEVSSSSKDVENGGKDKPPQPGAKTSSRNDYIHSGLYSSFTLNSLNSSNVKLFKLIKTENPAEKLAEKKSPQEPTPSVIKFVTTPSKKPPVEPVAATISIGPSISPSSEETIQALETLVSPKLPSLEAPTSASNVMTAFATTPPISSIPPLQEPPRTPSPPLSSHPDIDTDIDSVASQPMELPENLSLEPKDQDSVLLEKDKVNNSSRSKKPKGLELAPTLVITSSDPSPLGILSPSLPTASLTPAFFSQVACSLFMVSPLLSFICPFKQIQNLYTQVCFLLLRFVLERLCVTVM
# Outline: (§1)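 Sequencing on an Illumina NextSeq500 followed washing, crosslinking with 0.1% formaldehyde, proximity ligation (BsaI/T4 ligase, 1 h, 37 °C) and PCR amplification of pools that had been incubated for 30 min at room temperature with 200 nmole of a random double-stranded 16-mer DNA library in Tris/NaCl/DTT/glycerol buffer. Each pool held DNA-barcoded human transcription factors, expressed in yeast as GST fusions and captured on glutathione beads, plus a tag-only sample. Binding signal is a hexamer's read frequency for a factor divided by its frequency in the tag-only sample.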
# [2] = molecular target: T2, ETV2 (Homo sapiens, UniProt O00321 1-342)
# T2 sequence: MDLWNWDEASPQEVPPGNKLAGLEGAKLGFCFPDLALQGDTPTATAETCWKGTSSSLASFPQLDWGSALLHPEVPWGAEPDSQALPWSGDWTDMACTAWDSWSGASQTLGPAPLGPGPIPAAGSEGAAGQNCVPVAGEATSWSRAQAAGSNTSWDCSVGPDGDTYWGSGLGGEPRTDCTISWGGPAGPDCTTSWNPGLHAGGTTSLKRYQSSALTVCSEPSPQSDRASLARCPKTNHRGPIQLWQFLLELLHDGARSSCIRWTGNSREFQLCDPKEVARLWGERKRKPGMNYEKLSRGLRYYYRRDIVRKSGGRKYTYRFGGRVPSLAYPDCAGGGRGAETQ
# Outline: as §1
# [3] = molecular target: ELF1 (Homo sapiens, UniProt P32519 1-619)
# ELF1, sequence (P32519 whole entry): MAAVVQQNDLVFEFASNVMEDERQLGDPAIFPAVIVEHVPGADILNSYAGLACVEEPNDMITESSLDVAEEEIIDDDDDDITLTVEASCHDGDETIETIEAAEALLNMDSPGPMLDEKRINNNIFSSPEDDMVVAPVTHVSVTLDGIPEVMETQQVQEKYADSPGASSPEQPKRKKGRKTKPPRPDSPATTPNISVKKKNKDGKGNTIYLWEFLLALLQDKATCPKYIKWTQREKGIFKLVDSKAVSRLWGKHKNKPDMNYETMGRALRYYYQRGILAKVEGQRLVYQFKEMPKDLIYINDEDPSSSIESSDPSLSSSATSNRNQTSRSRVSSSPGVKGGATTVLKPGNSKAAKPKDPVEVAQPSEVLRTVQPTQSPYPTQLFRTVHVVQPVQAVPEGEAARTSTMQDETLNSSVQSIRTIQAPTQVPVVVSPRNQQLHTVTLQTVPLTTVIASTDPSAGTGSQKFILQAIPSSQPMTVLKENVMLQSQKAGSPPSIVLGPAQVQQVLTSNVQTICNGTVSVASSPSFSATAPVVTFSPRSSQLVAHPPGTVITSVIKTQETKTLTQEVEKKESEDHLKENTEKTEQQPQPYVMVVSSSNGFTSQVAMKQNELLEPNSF
# Outline: as §1
# [4] = molecular target: T3, EHF (Homo sapiens, UniProt Q9NZC4 1-300)
# T3 sequence: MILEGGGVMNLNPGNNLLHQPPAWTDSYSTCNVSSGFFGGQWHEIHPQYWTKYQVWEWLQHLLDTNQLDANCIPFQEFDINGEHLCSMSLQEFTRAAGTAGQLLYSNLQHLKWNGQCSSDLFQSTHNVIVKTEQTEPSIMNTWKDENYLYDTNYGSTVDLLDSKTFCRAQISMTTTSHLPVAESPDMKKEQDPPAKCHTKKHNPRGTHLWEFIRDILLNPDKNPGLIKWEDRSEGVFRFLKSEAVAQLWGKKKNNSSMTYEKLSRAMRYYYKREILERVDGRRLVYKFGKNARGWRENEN
# Outline: as §1
# [5] = molecular target: T4, ELK3 (Homo sapiens, UniProt P41970 1-407)
# T4 sequence: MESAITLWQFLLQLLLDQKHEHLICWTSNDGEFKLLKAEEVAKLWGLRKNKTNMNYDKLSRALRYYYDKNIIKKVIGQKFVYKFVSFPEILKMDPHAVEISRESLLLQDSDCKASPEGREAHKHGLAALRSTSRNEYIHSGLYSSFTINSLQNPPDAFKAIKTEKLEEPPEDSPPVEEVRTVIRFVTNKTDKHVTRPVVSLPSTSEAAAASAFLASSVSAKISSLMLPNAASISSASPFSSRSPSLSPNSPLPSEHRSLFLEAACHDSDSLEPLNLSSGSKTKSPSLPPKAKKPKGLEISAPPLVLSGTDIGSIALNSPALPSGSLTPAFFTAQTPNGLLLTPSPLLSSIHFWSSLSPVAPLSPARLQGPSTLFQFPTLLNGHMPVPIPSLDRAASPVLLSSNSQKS
# Outline: as §1
# [6] = molecular target: CRX (Homo sapiens, UniProt O43186 1-299)
# CRX, sequence (O43186 whole entry): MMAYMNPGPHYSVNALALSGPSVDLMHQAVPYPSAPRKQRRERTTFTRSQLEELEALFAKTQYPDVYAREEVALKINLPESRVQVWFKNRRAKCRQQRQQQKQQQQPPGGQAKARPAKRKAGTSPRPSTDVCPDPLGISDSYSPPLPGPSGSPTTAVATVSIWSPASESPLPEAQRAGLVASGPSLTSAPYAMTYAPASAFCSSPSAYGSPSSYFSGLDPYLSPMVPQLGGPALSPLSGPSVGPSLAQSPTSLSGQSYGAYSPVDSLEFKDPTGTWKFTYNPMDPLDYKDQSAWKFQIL
# Outline: as §1
# [7] = molecular target: T5, ETV3L (Homo sapiens, UniProt Q6ZN32 1-361)
# T5 sequence: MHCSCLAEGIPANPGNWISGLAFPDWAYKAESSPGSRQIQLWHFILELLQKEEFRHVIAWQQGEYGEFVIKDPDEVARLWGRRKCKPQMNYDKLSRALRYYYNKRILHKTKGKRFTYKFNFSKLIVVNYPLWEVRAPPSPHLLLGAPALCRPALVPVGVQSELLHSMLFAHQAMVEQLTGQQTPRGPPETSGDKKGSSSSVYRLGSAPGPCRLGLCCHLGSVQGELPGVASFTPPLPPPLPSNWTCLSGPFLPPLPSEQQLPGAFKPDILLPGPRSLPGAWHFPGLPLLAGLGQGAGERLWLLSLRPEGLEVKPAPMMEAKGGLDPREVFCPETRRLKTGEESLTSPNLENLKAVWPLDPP
# Outline: as §1
# [8] = molecular target: T6, ETV7 (Homo sapiens, UniProt Q9Y603 1-341)
# T6 sequence: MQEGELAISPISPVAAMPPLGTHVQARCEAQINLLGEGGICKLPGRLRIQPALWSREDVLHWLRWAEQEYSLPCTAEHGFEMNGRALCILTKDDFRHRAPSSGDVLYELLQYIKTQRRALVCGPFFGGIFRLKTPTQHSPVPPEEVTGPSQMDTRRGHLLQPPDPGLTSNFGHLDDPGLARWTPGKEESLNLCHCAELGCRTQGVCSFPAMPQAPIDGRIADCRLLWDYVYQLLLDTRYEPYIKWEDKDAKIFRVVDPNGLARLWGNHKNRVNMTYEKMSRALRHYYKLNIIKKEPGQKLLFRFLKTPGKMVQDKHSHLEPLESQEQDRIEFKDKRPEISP
# Outline: as §1
# [9] = molecular target: SPI1 (Homo sapiens, UniProt P17947 1-270)
# Outline: as §1
# [10] = molecular target: SPIB (Homo sapiens, UniProt Q01892 1-262)
# SPIB, sequence (Q01892 whole entry): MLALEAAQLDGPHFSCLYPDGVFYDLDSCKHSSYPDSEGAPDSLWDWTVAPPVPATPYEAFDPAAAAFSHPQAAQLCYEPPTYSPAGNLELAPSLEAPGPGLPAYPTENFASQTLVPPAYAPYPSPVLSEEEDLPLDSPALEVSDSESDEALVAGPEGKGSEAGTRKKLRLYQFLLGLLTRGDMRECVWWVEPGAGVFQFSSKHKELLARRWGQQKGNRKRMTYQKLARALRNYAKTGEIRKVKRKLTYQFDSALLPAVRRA
# Outline: as §1
# [11] = molecular target: T7, GABPA (Homo sapiens, UniProt Q06546 1-454)
# T7 sequence: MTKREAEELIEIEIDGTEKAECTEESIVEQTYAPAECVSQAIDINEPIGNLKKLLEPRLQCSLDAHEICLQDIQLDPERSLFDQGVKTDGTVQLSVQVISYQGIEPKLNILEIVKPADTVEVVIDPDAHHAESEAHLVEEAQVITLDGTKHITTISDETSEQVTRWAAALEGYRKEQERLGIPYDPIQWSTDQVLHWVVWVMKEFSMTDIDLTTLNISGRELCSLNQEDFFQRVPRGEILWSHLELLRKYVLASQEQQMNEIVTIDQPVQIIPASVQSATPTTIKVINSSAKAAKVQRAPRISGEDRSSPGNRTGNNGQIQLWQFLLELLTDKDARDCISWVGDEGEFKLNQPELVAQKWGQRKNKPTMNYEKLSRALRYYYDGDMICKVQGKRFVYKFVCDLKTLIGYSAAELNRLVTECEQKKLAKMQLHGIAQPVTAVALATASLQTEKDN
# Outline: as §1
# [12] = molecular target: T8, ELF3 (Homo sapiens, UniProt P78545 1-371)
# T8 sequence: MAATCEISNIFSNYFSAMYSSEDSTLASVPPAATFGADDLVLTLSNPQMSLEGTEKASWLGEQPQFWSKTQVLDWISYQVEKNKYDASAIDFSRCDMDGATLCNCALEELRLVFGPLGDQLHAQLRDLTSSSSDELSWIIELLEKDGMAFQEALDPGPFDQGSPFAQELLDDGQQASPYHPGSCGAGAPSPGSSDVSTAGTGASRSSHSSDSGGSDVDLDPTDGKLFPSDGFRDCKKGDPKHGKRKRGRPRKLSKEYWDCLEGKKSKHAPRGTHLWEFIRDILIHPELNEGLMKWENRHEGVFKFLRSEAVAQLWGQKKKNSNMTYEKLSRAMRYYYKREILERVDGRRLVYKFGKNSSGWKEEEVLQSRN
# Outline: as §1
# [13] = molecular target: T9, ETV3 (Homo sapiens, UniProt P41162-2 1-143)
# T9 sequence: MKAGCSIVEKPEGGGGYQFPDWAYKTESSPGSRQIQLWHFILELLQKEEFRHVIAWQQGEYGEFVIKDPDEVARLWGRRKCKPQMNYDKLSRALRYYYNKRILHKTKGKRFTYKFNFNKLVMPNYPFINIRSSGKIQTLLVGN
# Outline: as §1
sequence,measurement,setting,value
GCGTCA,binding signal,[1],"1.01 fold enrichment (6-mer frequency, TF over GST control)"
same,binding signal,[2],"1.06 fold enrichment (6-mer frequency, TF over GST control)"
TCTGAG,binding signal,[3],"1.01 fold enrichment (6-mer frequency, TF over GST control)"
same,binding signal,[4],"1.01 fold enrichment (6-mer frequency, TF over GST control)"
same,binding signal,[5],"1.01 fold enrichment (6-mer frequency, TF over GST control)"
same,binding signal,[1],"1.08 fold enrichment (6-mer frequency, TF over GST control)"
same,binding signal,[6],"1.04 fold enrichment (6-mer frequency, TF over GST control)"
same,binding signal,[7],"1.01 fold enrichment (6-mer frequency, TF over GST control)"
same,binding signal,[8],"1.05 fold enrichment (6-mer frequency, TF over GST control)"
GTGGTA,binding signal,[9],"1.02 fold enrichment (6-mer frequency, TF over GST control)"
same,binding signal,[10],"1 fold enrichment (6-mer frequency, TF over GST control)"
same,binding signal,[1],"1.02 fold enrichment (6-mer frequency, TF over GST control)"
CAAGCC,binding signal,[11],"1.03 fold enrichment (6-mer frequency, TF over GST control)"
same,binding signal,[5],"1.06 fold enrichment (6-mer frequency, TF over GST control)"
same,binding signal,[1],"1.07 fold enrichment (6-mer frequency, TF over GST control)"
same,binding signal,[2],"1.06 fold enrichment (6-mer frequency, TF over GST control)"
same,binding signal,[12],"1.12 fold enrichment (6-mer frequency, TF over GST control)"
same,binding signal,[8],"1.02 fold enrichment (6-mer frequency, TF over GST control)"
same,binding signal,[13],"1.02 fold enrichment (6-mer frequency, TF over GST control)"
